Experimental findings from PubChem BioAssay are described below.

Active and inactive are the calls of the source.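 The calls were made as follows, unless noted: active = fluorescence slope after compound addition differing from the mean of all screened samples at 99.7% confidence, in either direction; inactive = the rest.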

Assay [1] in a line: inhibitors of TNFa-induced NFkB p65 translocation, primary screen, imaging, HUVEC, MLSMR starter and 10KST1 sets (AID 438;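 active = inhibition above 20% together with a positive visual image hit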;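 also: compound added about 3h40 before a 20 min TNFalpha stimulation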;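 as to inhibition: signal is the nuclear over cytoplasmic p65 intensity ratio per well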). The conditions noted are these: HUVEC TNFa-induced p65 nuclear translocation; cell count: measured here: nuclei count (cytotoxicity indicator), at 2.08 µM; inhibition: at 2 µM, stronger effect = higher value, 0% TNFa-plus-vehicle, 100% no-TNFa wells.
Assay [2] is described as follows: inhibitors of mutant huntingtin aggregation, primary screen, imaging, exon1htt(103Q)mCFP cells, high-content imaging (AID 483;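 active = visual image review flags a hit and inhibition of aggregation exceeds 20%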;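 also: compound exposure lasted 3 days before fixation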;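 as to nuclei count: percent of the per-plate median nuclei count of sample wells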). Conditions: exon1htt(103Q)mCFP cell line, aggregate imaging, at 2 µM; inhibition of aggregation: stronger effect = higher value; nuclei count: measured here: cell count, toxicity.
Assay [3] in a line: inhibitors of E-selectin induction by TNFa, primary screen, imaging, HUVEC, immunofluorescence, MLSMR starter and 10KST1 sets (AID 487;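 active = visually confirmed hit in the image check and inhibition above 20%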;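 as to inhibition: signal is fraction of cell area covered by stained E-selectin grains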;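 as to nuclei count: 100% = median nuclei count of all wells on the same plate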). The conditions noted are these: HUVEC TNFalpha-induced E-selectin immunofluorescence imaging, at 2 µM; inhibition: stronger effect = higher value; nuclei count: measured here: cell number, toxicity.
For assay [4], the target named is Voltage-gated potassium channel subunit beta-2 (Rattus norvegicus) (UniProt P62483). Put plainly: KvBeta enzyme negative modulators, primary screen, biochemical, NADPH fluorescence (AID 622;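 active = fluorescence slope higher than the sample average by over 3 SD, cut at about -0.22 in these data, passing the limit was not always enough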;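 also: slope of raw intensity against log time taken from 70 to 1610 s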). The conditions noted are these: recombinant KvBeta, 4-cyanobenzaldehyde reduction, at 10 µM, stronger effect = higher value.
Assay [5] has the same target. In words: KvBeta positive modulators, primary screen, biochemical, NADPH fluorescence (AID 623;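 active = NADPH fluorescence slope more negative than the mean of all samples by about 3 SD, 99.7% confidence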;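 also: fluorescence intensity change per second fitted from 20 to 320 s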). Conditions: Recombinant KvBeta, NADPH fluorescence decrease slope, 10 min; at 10 µM; stronger effect = lower value.
Assay [6] deals with Alpha-2C adrenergic receptor (Homo sapiens) (UniProt P18825). Put plainly: modulators of alpha2C/GIRK thallium flux, primary screen, cell-based, HEK293 alpha2C/GIRK1/2 (AID 624).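 Also: slope of fluorescence ratio to pre-addition baseline per second over 15 to 24 s.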 Conditions: thallium flux BTC fluorescence, at 10 µM, actives lie on both sides.
Assay [7] can be described thus: inhibitors of Sendai virus-induced IRF3 signaling, primary screen, TLR/RLR signaling modifier project, cell-based, Sendai virus stimulus, luciferase, 10K MLSCN set (AID 602276;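 active = inhibition at or above 50% at 10 µM; inactive = inhibition below 50%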;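 also: firefly luciferase from ISG56 promoter only with Renilla not read in this screen; 0% = Sendai virus plus DMSO and 100% = medium plus DMSO without virus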). Conditions: HEK293 RL24 IRF3 luciferase reporter, at 10 µM, stronger effect = higher value. In general terms: In a reporter assay the amount or activity of a reporter protein is the signal.
Assay [8] is described as follows: inhibitors of poly I:C-induced TLR3 signaling, primary screen, cell-based, poly I:C stimulus, luciferase, 10K MLSCN set (AID 602277;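 active = inhibition of the reporter signal at or above 50%; inactive = inhibition below 50%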). The conditions noted are these: HEK293-TLR3 RL24 IRF3 luciferase reporter, at 10 µM, stronger effect = higher value.

Sequence of Voltage-gated potassium channel subunit beta-2 (Rattus norvegicus) (P62483 whole entry, looked up): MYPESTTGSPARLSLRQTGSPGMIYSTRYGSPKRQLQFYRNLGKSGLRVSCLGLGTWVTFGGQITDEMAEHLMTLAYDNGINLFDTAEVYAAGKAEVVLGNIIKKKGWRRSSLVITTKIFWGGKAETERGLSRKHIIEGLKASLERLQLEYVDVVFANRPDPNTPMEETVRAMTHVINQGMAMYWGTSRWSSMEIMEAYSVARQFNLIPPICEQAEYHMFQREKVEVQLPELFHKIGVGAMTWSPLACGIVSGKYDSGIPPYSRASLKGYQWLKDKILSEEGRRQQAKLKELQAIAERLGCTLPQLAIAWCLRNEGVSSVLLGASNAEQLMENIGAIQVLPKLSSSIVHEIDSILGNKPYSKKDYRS
Sequence of Alpha-2C adrenergic receptor (Homo sapiens) (P18825 whole entry, looked up): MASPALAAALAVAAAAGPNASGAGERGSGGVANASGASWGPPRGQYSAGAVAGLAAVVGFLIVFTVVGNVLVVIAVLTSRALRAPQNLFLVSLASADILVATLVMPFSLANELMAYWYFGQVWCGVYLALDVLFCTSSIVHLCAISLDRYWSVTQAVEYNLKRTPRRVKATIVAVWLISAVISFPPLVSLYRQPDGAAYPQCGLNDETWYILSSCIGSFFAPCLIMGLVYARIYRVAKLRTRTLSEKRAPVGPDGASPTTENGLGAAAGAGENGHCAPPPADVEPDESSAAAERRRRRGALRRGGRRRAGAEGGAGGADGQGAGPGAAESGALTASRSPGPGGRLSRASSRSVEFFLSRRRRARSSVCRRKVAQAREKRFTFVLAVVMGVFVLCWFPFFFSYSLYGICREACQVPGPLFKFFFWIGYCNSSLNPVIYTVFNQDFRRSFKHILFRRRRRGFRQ

For orientation: inhibition means the relative decrease from the control value, in per cent. For the compound `O=S(=O)(Nc1ncccn1)c1ccc(Nc2ncnc3ccccc23)cc1`, the cell count in assay [1] came out at 623. The inhibition is -16.4% (inactive) in assay [1], -6% (inactive) in assay [3], -24.5% (inactive) in assay [7] and 12.4% (inactive) in assay [8]. In addition, the inhibition of aggregation in assay [2] is -7.6% (inactive). The results for the nuclei count in assay [2] and in assay [3] were 89.3% and 105%, respectively. Also, the fluorescence slope in assay [4] is -0.459 (inactive). Moreover, in assay [5], the NADPH fluorescence slope is -4.3e-05 (inactive). The slope in assay [6] is 0.00604 (inactive).

As to `Cc1csc(SCc2nc3sc4c(c3c(=O)[nH]2)CCC4)n1`, the cell count in assay [1] came out at 562. The inhibition in assay [1] was 1.9% (inactive); in assay [3] it was -229% (inactive); in assay [7] it was 13% (inactive); in assay [8], 1.21% (inactive). Besides, the inhibition of aggregation in assay [2] is 0.1% (inactive). The nuclei count in assay [2] came to 116%; in assay [3], 171%. Moreover, the fluorescence slope in assay [4] was -0.553 (inactive). In assay [5], the NADPH fluorescence slope was -1.4e-05 (inactive). Also, the slope in assay [6] is 0.00536 (inactive).

`Cn1c(Cc2ccccc2)nnc1SCC(=O)c1ccc(Br)s1`: in assay [1], the cell count was determined as 180. Moreover, the inhibition is 0.4% (inactive) in assay [1], -8.9% (inactive) in assay [3], 6.15% (inactive) in assay [7] and 10.8% (inactive) in assay [8]. In addition, in assay [2], the inhibition of aggregation was 16.7% (inactive). In addition, the nuclei count in assay [2] is 94.8%; in assay [3] it was 98.1%. The fluorescence slope in assay [4] was -0.596 (inactive). In assay [5], the NADPH fluorescence slope was -1.4e-05 (inactive). Besides, in assay [6], the slope was 0.00563 (inactive).

With `CCOc1cc(C2C(C#N)=C(N)Oc3n[nH]c(CC)c32)ccc1OCCN1CCOCC1` (stereo not drawn), the cell count in assay [1] is 421. For the same compound, the inhibition was 23.4% (active) in assay [1], -49.3% (inactive) in assay [3], 14.3% (inactive) in assay [7] and 15.9% (inactive) in assay [8]. Further, the inhibition of aggregation in assay [2] is 12.6% (inactive). In addition, the nuclei count was determined as 108% in assay [2] and 101% in assay [3]. Besides, the fluorescence slope in assay [4] was -0.506 (inactive). Further, the NADPH fluorescence slope in assay [5] was -3.1e-05 (inactive). In addition, in assay [6], the slope is 0.00486 (inactive).

`Clc1ccc2nc(N3CCCCC3)[nH]c2c1`: the cell count in assay [1] turned out to be 706. For the same compound, the inhibition is 5.6% (inactive) in assay [1], -82.5% (inactive) in assay [3], -26% (inactive) in assay [7] and -98.5% (inactive) in assay [8]. Also, the inhibition of aggregation in assay [2] was 11.3% (inactive). Moreover, the nuclei count is 98.7% in assay [2] and 102% in assay [3]. The fluorescence slope in assay [4] is -0.446 (inactive). Further, the NADPH fluorescence slope in assay [5] is -6.8e-05 (inactive). The slope in assay [6] is 0.00544 (inactive).

As for `O=C(O)CCNc1nc(-c2ccccc2)nc2ccccc12`, the cell count in assay [1] is 619. Also, the inhibition in assay [1] was -7.6% (inactive); in assay [3] it was -28.1% (inactive); in assay [7], -3.96% (inactive); in assay [8], 7.69% (inactive). The inhibition of aggregation in assay [2] is -14.3% (inactive). The results for the nuclei count in assay [2] and in assay [3] were 103% and 127%, respectively. In assay [4], the fluorescence slope is -0.579 (inactive). Moreover, in assay [5], the NADPH fluorescence slope is 3e-05 (inactive). In assay [6], the slope is 0.00675 (inactive).

Turning to `Cc1nc(C)c(C(=O)C2=C(O)C(=O)N(CCCn3ccnc3)C2c2ccccc2)s1` (stereo not drawn), the cell count in assay [1] amounted to 481. For the same compound, the inhibition was 4% (inactive) in assay [1], 39.5% (inactive) in assay [3], -7.2% (inactive) in assay [7] and -4.54% (inactive) in assay [8]. Moreover, the inhibition of aggregation in assay [2] is 11.4% (inactive). The nuclei count is 89% in assay [2] and 88.2% in assay [3]. Also, the fluorescence slope in assay [4] is -0.394 (inactive). In assay [5], the NADPH fluorescence slope is 1.3e-05 (inactive). Besides, in assay [6], the slope was 0.00668 (inactive).

With `CCOc1ccc(N(CC(=O)Nc2ccc(C)c(C)c2)S(=O)(=O)c2c(C)noc2C)cc1`, the cell count in assay [1] was 713. Moreover, the inhibition in assay [1] is 0% (inactive); in assay [3], -29% (inactive); in assay [7], 13.3% (inactive); in assay [8], 27.5% (inactive). The inhibition of aggregation in assay [2] is -19.3% (inactive). Also, the nuclei count in assay [2] stood at 86.1%; in assay [3], 100%. Moreover, the fluorescence slope in assay [4] was -0.554 (inactive). The NADPH fluorescence slope in assay [5] was -7.2e-07 (inactive). In assay [6], the slope was 0.00659 (inactive).

Take `O=C(c1ccc2nc(N3CCOCC3)sc2c1)N1CCCC1`: the cell count in assay [1] stood at 708. The inhibition is -11.2% (inactive) in assay [1], -70.6% (inactive) in assay [3], 3.55% (inactive) in assay [7] and 3.65% (inactive) in assay [8]. For the same compound, the inhibition of aggregation in assay [2] was 6% (inactive). Besides, the nuclei count in assay [2] turned out to be 62.7%; in assay [3], 116%. In addition, the fluorescence slope in assay [4] is -0.564 (inactive). Moreover, in assay [5], the NADPH fluorescence slope was -2.7e-05 (inactive). Moreover, the slope in assay [6] was 0.00689 (inactive).

`CCOC(=O)C(C(C)=O)c1nc(C)nc2c1nnn2Cc1ccccc1Cl` (stereo not drawn): the cell count in assay [1] came to 479. For the same compound, the inhibition in assay [1] is 8.5% (inactive); in assay [3], -10.3% (inactive); in assay [7], -11.2% (inactive); in assay [8], -19.4% (inactive). Moreover, the inhibition of aggregation in assay [2] was -6% (inactive). Also, the nuclei count turned out to be 96.1% in assay [2] and 106% in assay [3]. Moreover, in assay [4], the fluorescence slope is -0.356 (inactive). Moreover, the NADPH fluorescence slope in assay [5] was -5.3e-05 (inactive). Moreover, the slope in assay [6] is 0.00379 (inactive).

Regarding `Cc1cccc(-c2nnn(CC/C(N)=N/O)n2)c1`, in assay [1], the cell count worked out at 321. The inhibition is -4.8% (inactive) in assay [1], 25.6% (inactive) in assay [3], 2.73% (inactive) in assay [7] and -10.7% (inactive) in assay [8]. For the same compound, in assay [2], the inhibition of aggregation is -1.8% (inactive). Moreover, the nuclei count amounted to 84.2% in assay [2] and 90.5% in assay [3]. Further, in assay [4], the fluorescence slope was -0.496 (inactive). The NADPH fluorescence slope in assay [5] is -2.1e-05 (inactive). In assay [6], the slope was 0.00549 (inactive).

As for `Cc1ccc(S(=O)(=O)NCCOC(=O)Nc2sc(=S)n(C)c2C)cc1`, in assay [1], the cell count worked out at 466. Moreover, the inhibition was 1.6% (inactive) in assay [1], 15% (inactive) in assay [3], -15% (inactive) in assay [7] and 15.5% (inactive) in assay [8]. Besides, the inhibition of aggregation in assay [2] was -2.2% (inactive). Further, the figures for the nuclei count in assay [2] and in assay [3] were 103% and 108%, respectively. For the same compound, in assay [4], the fluorescence slope was -0.5 (inactive). Further, in assay [5], the NADPH fluorescence slope is 3.3e-05 (inactive). Further, the slope in assay [6] was 0.00618 (inactive).

In the case of `COc1ccc(C(=O)N2CCN(C3CCC(c4ccccc4)CC3)CC2)cc1OC` (stereo not drawn), the cell count in assay [1] came out at 420. The inhibition in assay [1] is -1.3% (inactive); in assay [3], 43.2% (inactive); in assay [7] it was 7.44% (inactive); in assay [8] it was 17.6% (inactive). For the same compound, the inhibition of aggregation in assay [2] was 20.2% (inactive). Besides, the values for the nuclei count in assay [2] and in assay [3] were 88.1% and 83.9%, respectively. In addition, the fluorescence slope in assay [4] is -0.436 (inactive). Besides, in assay [5], the NADPH fluorescence slope was -5.4e-05 (inactive). Moreover, the slope in assay [6] is 0.00292 (inactive).
